Screen size: about 39,000 compounds; about 3,300 (8.5%) were called active. This is one part of a sample in which actives are shown more often than they occur.
Each molecule was assayed on HepG2 (assay: cytotoxicity call (relative viability < 0.9)). Conditions: 10 µM.

| SMILES | cytotoxicity call |
| --- | --- |
| O=c1ccc2c[nH][nH]c-2c1 | inactive |
| C[C@@H]1CN([C@@H](C)CO)C(=O)c2cc(NC(=O)NC3CCCCC3)ccc2O[C@@H](C)CCCCO[C@H]1CN(C)Cc1ccc(C(=O)O)cc1 | inactive |
| C[C@H]1CN([C@@H](C)CO)C(=O)Cc2cc(NC(=O)CCC(F)(F)F)ccc2O[C@@H]1CN(C)Cc1ccc(Cl)c(Cl)c1 | inactive |
| C[C@H]1CN([C@@H](C)CO)C(=O)c2cc(NC(=O)CCCCCC(=O)Nc3ccccc3N)ccc2O[C@H]1CN(C)Cc1ccc(-c2ccccc2)cc1 | inactive |
| COc1ncccc1N | inactive |
| COc1ccc(NC(=O)Nc2cccc3c2O[C@H](CN(C)Cc2ccc(-c4ccccc4)cc2)[C@H](C)CN([C@H](C)CO)C3=O)cc1 | active |
| Cc1ccc(S[C@]2(C(=O)NCCN3CCOCC3)CC(=O)N(Cc3cc(C(F)(F)F)cc(C(F)(F)F)c3)[C@@H]2c2ccc(CO)cc2I)cc1 | inactive |
| C[C@@H]1CCCCO[C@@H](CN(C)C(=O)Nc2ccccc2)[C@H](C)CN([C@@H](C)CO)C(=O)c2cc(NS(=O)(=O)c3cccs3)ccc2O1 | inactive |
| COc1ccc(NC(=O)Nc2ccc3c(c2)C(=O)N([C@H](C)CO)C[C@H](C)[C@@H](CN(C)Cc2ccc(Cl)c(Cl)c2)OCCCC[C@@H](C)O3)cc1 | inactive |
| C[C@@H]1CN([C@@H](C)CO)C(=O)c2cc(NC(=O)c3ccccc3)ccc2O[C@@H](C)CCCCO[C@@H]1CN(C)C(=O)Nc1ccc(C(F)(F)F)cc1 | active |
| C[C@@H]1CCCCO[C@H](CN(C)Cc2ccc(C(F)(F)F)cc2)[C@H](C)CN([C@@H](C)CO)C(=O)c2cc(NC(=O)c3ccccc3)ccc2O1 | active |
| C[C@@H]1CN([C@@H](C)CO)C(=O)Cc2cc(NC(=O)Nc3ccc4c(c3)OCO4)ccc2O[C@@H]1CN(C)Cc1ccc(Cl)c(Cl)c1 | inactive |
| C[C@H]1CCCCO[C@@H](CN(C)CC2CCCCC2)[C@@H](C)CN([C@@H](C)CO)C(=O)c2cc(NC(=O)Nc3ccc(C(F)(F)F)cc3)ccc2O1 | active |
| C[C@H](CO)N1C[C@H](C)[C@@H](CN(C)S(=O)(=O)c2ccc(Cl)cc2)OCCCC[C@H](C)Oc2ccc(NS(=O)(=O)c3ccc(Cl)cc3)cc2C1=O | inactive |
| Cc1noc(C)c1NC(=O)Nc1cccc2c1O[C@@H](CN(C)Cc1ccc(Cl)c(Cl)c1)[C@@H](C)CN([C@@H](C)CO)C2=O | inactive |
| CC1CCN(S(=O)(=O)c2c[nH]cn2)CC1 | inactive |
| CN(C)C(=O)C[C@@H]1C=C[C@H](NC(=O)C2CC2)[C@@H](CO)O1 | inactive |
| COC(=O)C[C@@H]1C[C@@H](C)[C@@H]2C(=O)c3c(O)c4c(c(O)c3C(=O)[C@@H]2[C@@H]1O)[C@H]1C[C@@H](O)[C@@]4(O)[C@@H](C)O1 | active |
| COc1ccc(NC(=O)N(C)C[C@H]2Oc3c(NC(=O)C4CCOCC4)cccc3C(=O)N([C@@H](C)CO)C[C@H]2C)cc1 | inactive |
| C[C@@H]1CN([C@@H](C)CO)C(=O)c2cc(NC(=O)Nc3ccc(C(F)(F)F)cc3)ccc2O[C@@H](C)CCCCO[C@@H]1CN(C)C(=O)C1CCCCC1 | inactive |
| COc1ccc(CN(C)C[C@H]2Oc3ccc(NC(=O)CCCCCC(=O)Nc4ccccc4N)cc3CC(=O)N([C@@H](C)CO)C[C@@H]2C)cc1 | inactive |
| C[C@H]1CN([C@@H](C)CO)C(=O)Cc2cc(NC(=O)Cn3cnnn3)ccc2O[C@H]1CN(C)CC1CC1 | inactive |
| CC(C)Cc1ccc([C@@H](C)C(=O)Nc2ccc(Cl)cc2)cc1 | active |
| C[C@@H]1CN([C@H](C)CO)C(=O)CCCn2cc(nn2)CO[C@H]1CN(C)C(=O)Nc1cccc(C(F)(F)F)c1 | inactive |
| COc1ccc(NC(=O)N(C)C[C@@H]2OCCCC[C@H](C)Oc3ccc(NC(=O)Nc4ccc(C(F)(F)F)cc4)cc3C(=O)N([C@@H](C)CO)C[C@@H]2C)cc1 | inactive |

| SMILES | cytotoxicity call |
| --- | --- |
| C[C@H]1CN([C@@H](C)CO)C(=O)Cc2cc(NC(=O)CCCCCC(=O)Nc3ccccc3N)ccc2O[C@@H]1CN(C)Cc1ccc(Oc2ccccc2)cc1 | inactive |
| CN[C@@H]1[C@@H](O)[C@@H](O[C@@H]2[C@@H](O)[C@H](O[C@H]3O[C@H]([C@@H](C)NC)CC[C@H]3N)[C@@H](N)C[C@H]2N)OC[C@]1(C)O | inactive |
| Cc1ccc(S(=O)(=O)N(C)C[C@H]2Oc3ccc(NC(=O)CCCN(C)C)cc3C(=O)N([C@@H](C)CO)C[C@H]2C)cc1 | inactive |
| C[C@H](CO)N1C[C@H](C)[C@@H](CN(C)C(=O)Nc2ccc(F)cc2)Oc2ccc(NS(C)(=O)=O)cc2C1=O | inactive |
| C[C@H]1CN([C@@H](C)CO)C(=O)c2cc(C3=CCCC3)cnc2O[C@@H]1CN(C)S(=O)(=O)c1cn(C)cn1 | inactive |
| C[C@H]1CCCCO[C@@H](CN(C)Cc2ccc(C(F)(F)F)cc2)[C@@H](C)CN([C@@H](C)CO)C(=O)c2cc(NS(=O)(=O)c3cccs3)ccc2O1 | inactive |
| C[C@H](CO)N1C[C@H](C)[C@H](CN(C)Cc2ccc(-c3ccccc3)cc2)Oc2ccc(NC(=O)c3ccncc3)cc2CC1=O | inactive |
| C[C@H]1CN([C@@H](C)CO)C(=O)Cc2cc(NS(=O)(=O)c3ccccc3)ccc2O[C@H]1CN(C)Cc1ccc(Oc2ccccc2)cc1 | inactive |
| C[C@@H]1CN([C@H](C)CO)C(=O)c2c(c3ccccc3n2C)-c2ccccc2CO[C@H]1CN(C)C(=O)Nc1cccc(F)c1 | inactive |
| Cc1noc(C)c1S(=O)(=O)Nc1ccc2c(c1)CC(=O)N([C@H](C)CO)C[C@H](C)[C@@H](CN(C)S(=O)(=O)c1ccc(Cl)cc1)O2 | inactive |
| CCc1nc2ccc(C(=O)N3CCN(C(=O)c4ccco4)CC3)cn2c1N(C)C(=O)COc1ccccc1 | inactive |
| COc1cccc(S(=O)(=O)Nc2ccc3c(c2)C(=O)N(C)C[C@H](OC)[C@H](C)CN(C(=O)Cc2cccnc2)[C@@H](C)CO3)c1 | inactive |
| C[C@@H]1CCCCO[C@H](CN(C)S(=O)(=O)c2cccs2)[C@@H](C)CN([C@H](C)CO)C(=O)c2cc(NC(=O)Nc3ccc(F)cc3)ccc2O1 | inactive |
| C[C@@H]1CCCCO[C@@H](CN(C)S(=O)(=O)c2cn(C)cn2)[C@H](C)CN([C@H](C)CO)C(=O)c2cc(N(C)C)ccc2O1 | inactive |
| Cc1ccc(S(=O)(=O)N2C[C@@H](O)COC[C@H]3O[C@H](CC(=O)NCCCN(C)C)CC[C@@H]32)cc1 | inactive |
| C[C@@H]1CN([C@H](C)CO)C(=O)c2c(c3ccccc3n2C)-c2ccccc2CO[C@H]1CN(C)Cc1ccccc1C(F)(F)F | active |
| OC[C@@H]1CCCO1 | inactive |
| C[C@@H]1CCCCO[C@@H](CN(C)C(=O)Nc2ccc3c(c2)OCO3)[C@@H](C)CN([C@@H](C)CO)C(=O)c2cc(NC(=O)Nc3ccc4c(c3)OCO4)ccc2O1 | inactive |
| COc1ccc([Si](C)(C)[C@@H]2[C@@H](CCO)O[C@]3(C(=O)N(Cc4cccc(N5C(=O)c6cccc7cccc5c67)c4)c4ccccc43)[C@H]2C)cc1 | active |
| C[C@H]1CN([C@@H](C)CO)C(=O)Cc2cc(NC(=O)CCC(F)(F)F)ccc2O[C@@H]1CN(C)Cc1ccc(-c2ccccc2)cc1 | active |
| C[C@@H]1CN([C@@H](C)CO)C(=O)c2cc(NS(=O)(=O)c3cccs3)ccc2O[C@@H](C)CCCCO[C@@H]1CN(C)Cc1ccc(C(F)(F)F)cc1 | inactive |
| COc1ccc(S(=O)(=O)N(C)C[C@@H]2Oc3ccc(NS(=O)(=O)c4c(C)noc4C)cc3C(=O)N([C@@H](C)CO)C[C@H]2C)cc1 | inactive |
| CS(=O)(=O)N1CC[C@@H]2OCCN(C(=O)c3cccnc3)[C@@H]2C1 | inactive |
| O=C(C[C@H]1CC[C@@H]2[C@H](COC[C@H](O)CN2C(=O)C2CC2)O1)NCc1ccncc1 | inactive |

Source: the antibiotic and cytotoxicity screens of Wong et al. (2023)
